A short description of experiment [1]: qHTS assay to identify small molecule antagonists of the glucocorticoid receptor (GR) signaling pathway - cell viability counter screen (AID 720693). Note: nearly all actives have a fitted effect of over 55% in size. On the technique in general: qHTS replaces the single test concentration by a dilution series.
Experiment [2] is described as follows: qHTS assay for identifying genotoxic compounds that show differential cytotoxicity against isogenic chicken DT40 cell lines with known DNA damage response pathways - wild type cell line (AID 743012). Note: nearly all actives have a fitted effect of over 60% in size. Note: potency is the fitted concentration of half-maximal effect. An outline of the steps: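 Viability of DNA repair-proficient chicken DT40 cells was assessed by CellTiter-Glo luminescence following 40 h compound exposure at 37 C/5% CO2.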

Experiment [3] in a line: qHTS assay for identifying genotoxic compounds that show differential cytotoxicity against isogenic chicken DT40 cell lines with known DNA damage response pathways - Rev3 mutant cell line (AID 743014). Note: nearly all actives have a fitted effect of over 55% in size. Note: potency is the fitted concentration of half-maximal effect.
Experiment [4] addresses Androgen receptor (Homo sapiens) (UniProt P10275). Briefly: qHTS assay to identify small molecule antagonists of the androgen receptor (AR) signaling pathway (AID 743035; active = well fitted inhibition curve with a large enough effect in the signal ratio in the repeat runs, not every such curve was filed as active; the % refers to the signal ratio; note: potency is the fitted concentration of half-maximal effect). An outline of the steps: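 Reporter HEK293 cells were exposed to compounds and R1881 overnight (16 h, 37C); beta-lactamase activity was then quantified by FRET fluorescence.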
The nature of experiment [5]: qHTS assay to identify small molecule antagonists of the androgen receptor (AR) signaling pathway using the MDA cell line - cell viability counter screen (AID 743041; note: nearly all actives have a fitted effect of over 45% in size; note: potency is the fitted concentration of half-maximal effect). An outline of the steps: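 In this qHTS counter assay, fluorescence intensity after CellTiter-Fluor addition indicated viability of MDA-kb2 AR-luc cells given compounds and R1881 for 16 h at 37C.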
For experiment [6], the target named is Androgen receptor (Homo sapiens) (UniProt P10275). Briefly: qHTS assay to identify small molecule antagonists of the androgen receptor (AR) signaling pathway using the MDA cell line (AID 743042; note: nearly all actives have a fitted effect of over 55% in size; note: potency is the fitted concentration of half-maximal effect). An outline of the steps:
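MDA-kb2 cells (human breast carcinoma, stably carrying an MMTV-luciferase reporter responsive to AR and GR) were plated at 3,000 cells/well and preincubated 5 hr at 37C, then given compound plus R1881 agonist for 16 h. ONE-Glo luminescence was read.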

Experiment [7] can be described thus: qHTS assay to identify small molecule antagonists of the thyroid receptor (TR) signaling pathway - cell viability counter screen (AID 743064). Note: nearly all actives have a fitted effect of over 50% in size. Note: potency is the fitted concentration of half-maximal effect. The method, boiled down: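 GH3.TRE-Luc rat pituitary cells carrying a TRE-luciferase reporter were treated with compound plus 1 nM T3 (final) for 23.5 h at 37 °C. Viability was then read in the same wells by CellTiter-Fluor fluorescence after a further 30 min.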

Experiment [8] in a line: qHTS assay to identify small molecule antagonists of the thyroid receptor (TR) signaling pathway (AID 743065). Note: nearly all actives have a fitted effect of over 55% in size. Note: potency is the fitted concentration of half-maximal effect. The method, boiled down:
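GH3.TRE-Luc rat pituitary cells carrying two TR response elements driving luciferase were plated for 4 h, given compound plus 1 nM T3 (final), and incubated 23.5 h at 37 C. ONE-Glo luminescence measured reporter inhibition; CellTiter-Fluor fluorescence tracked cytotoxicity.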

A short description of experiment [9]: qHTS assay to identify small molecule antagonists of the estrogen receptor alpha (ER-alpha) signaling pathway - cell viability counter screen (AID 743074; calls by dose curve;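 note: HEK293 cells carrying ER-alpha-UAS-bla reporter stimulated with 17beta-estradiol; nearly all actives have a fitted effect of over 45% in size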).
In the next experiment the target is Aromatase (Homo sapiens) (UniProt P11511). Briefly: qHTS assay to identify aromatase inhibitors (AID 743083). Note: nearly all actives have a fitted effect of over 55% in size.
Aromatase (Homo sapiens), sequence (P11511 whole entry, looked up): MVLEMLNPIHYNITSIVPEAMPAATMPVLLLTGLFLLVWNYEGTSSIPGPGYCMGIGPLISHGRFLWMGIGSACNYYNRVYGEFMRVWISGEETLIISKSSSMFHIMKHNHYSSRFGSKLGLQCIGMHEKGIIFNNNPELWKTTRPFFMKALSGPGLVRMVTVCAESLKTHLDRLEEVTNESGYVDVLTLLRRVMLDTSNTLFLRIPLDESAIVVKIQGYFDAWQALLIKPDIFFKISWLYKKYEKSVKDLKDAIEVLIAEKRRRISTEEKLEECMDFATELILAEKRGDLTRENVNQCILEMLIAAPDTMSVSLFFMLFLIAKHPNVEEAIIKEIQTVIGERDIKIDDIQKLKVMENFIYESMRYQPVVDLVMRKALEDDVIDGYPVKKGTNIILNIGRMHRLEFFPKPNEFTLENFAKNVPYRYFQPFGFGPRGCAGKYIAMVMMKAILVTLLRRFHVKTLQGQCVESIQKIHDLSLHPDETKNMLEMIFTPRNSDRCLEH
Experiment [10] in a line: qHTS assay for identifying genotoxic compounds that show differential cytotoxicity against isogenic chicken DT40 cell lines with known DNA damage response pathways - Rad54/Ku70 mutant cell line (AID 743015). Note: nearly all actives have a fitted effect of over 60% in size.
Experiment [11] in a line: qHTS assay to identify small molecule antagonists of the androgen receptor (AR) signaling pathway - cell viability counter screen (AID 743033; note: nearly all actives have a fitted effect of over 45% in size).
For experiment [12], the system named is thyroid hormone receptor (rat, GH3 cells). Briefly: qHTS assay to identify small molecule agonists of the thyroid receptor (TR) signaling pathway (AID 743066; calls by dose curve).
Experiment [13] can be described thus: qHTS assay to identify aromatase inhibitors - cell viability counter screen (AID 743084).
In experiment [14] the target is Estrogen receptor (Homo sapiens) (UniProt P03372). Briefly: qHTS assay to identify small molecule antagonists of the estrogen receptor alpha (ER-alpha) signaling pathway (AID 743069; active = well fitted curve in the direction sought with a large enough effect in the signal ratio in the repeat runs, not every such curve was filed as active; the % refers to the signal ratio). The method, boiled down: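 A 17beta-estradiol challenge was applied right after compound transfer to ER-alpha-UAS-bla HEK293 cells previously kept in charcoal-stripped serum. Plates stood 18 hr at 37C and 5% CO2; fluorescence was read following 2 hr FRET substrate loading at room temperature.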
Estrogen receptor (Homo sapiens), sequence (P03372 whole entry, looked up): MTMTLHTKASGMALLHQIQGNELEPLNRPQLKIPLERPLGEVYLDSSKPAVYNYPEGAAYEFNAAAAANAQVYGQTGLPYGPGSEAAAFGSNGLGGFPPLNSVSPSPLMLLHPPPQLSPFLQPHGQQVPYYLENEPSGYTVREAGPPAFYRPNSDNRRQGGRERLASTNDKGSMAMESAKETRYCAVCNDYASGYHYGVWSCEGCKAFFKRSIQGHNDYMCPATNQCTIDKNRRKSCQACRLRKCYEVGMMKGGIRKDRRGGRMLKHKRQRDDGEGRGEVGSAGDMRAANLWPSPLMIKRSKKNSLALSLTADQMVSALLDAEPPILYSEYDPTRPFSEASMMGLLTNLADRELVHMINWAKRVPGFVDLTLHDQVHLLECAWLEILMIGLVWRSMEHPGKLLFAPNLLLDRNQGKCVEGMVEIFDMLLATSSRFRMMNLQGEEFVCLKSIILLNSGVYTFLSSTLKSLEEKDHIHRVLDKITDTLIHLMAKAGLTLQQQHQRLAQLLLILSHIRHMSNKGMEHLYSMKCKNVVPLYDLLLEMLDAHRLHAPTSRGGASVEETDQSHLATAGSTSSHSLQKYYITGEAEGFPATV

For experiment [15] the target is unchanged. Briefly: qHTS assay to identify small molecule agonists of the estrogen receptor alpha (ER-alpha) signaling pathway (AID 743075; calls by dose curve).
Experiment [16] has the same target. Briefly: qHTS assay to identify small molecule agonists of the estrogen receptor alpha (ER-alpha) signaling pathway using the BG1 cell line (AID 743079). Note: nearly all actives have a fitted effect of over 20% in size. The following applies: BG1Luc4E2 cells, ERE-luciferase agonist, 22 h.
Experiment [17] is described as follows: qHTS assay to identify small molecule antagonists of the estrogen receptor alpha (ER-alpha) signaling pathway using the BG1 cell line (AID 743080; calls by dose curve;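 note: BG1 cells stimulated with 17beta-estradiol alongside compound; nearly all actives have a fitted effect of over 25% in size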). The method, boiled down:
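BG1Luc4E2, endogenous ER-alpha, 4xERE-luc; 5 d charcoal-stripped FBS, phenol red free; 24 h plating; cpd + 17beta-estradiol 21.5 h, 37 C/5% CO2; CellTiter-Fluor viability 30 min, then ONE-Glo luciferase 30 min RT.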

Experiment [18] has as its target Androgen receptor (Homo sapiens) (UniProt P10275). Briefly: qHTS assay to identify small molecule agonists of the androgen receptor (AR) signaling pathway (AID 743036; active = well fitted activation curve with a large enough effect in the signal ratio in the repeat runs, with a control signal flat, not every such curve was filed as active; the % refers to the signal ratio). The method, boiled down: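 HEK293 cells stably carrying a UAS-driven beta-lactamase reporter (GeneBLAzer AR-UAS-bla-GripTite) were plated at 2,000 cells/well, rested 4 h at 37C, then exposed to compounds in DMSO for 16 h. LiveBLAzer B/G FRET substrate was added for 2 h at room temperature; fluorescence read.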

A short description of experiment [19]: qHTS assay to identify small molecule antagonists of the estrogen receptor alpha (ER-alpha) signaling pathway using the BG1 cell line - cell viability counter screen (AID 743081).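 Note: compound given together with 17beta-estradiol as the ER stimulus; nearly all actives have a fitted effect of over 45% in size.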

Results filed as inconclusive are left out. Values without a mark were called inactive. The source made the active and inactive calls. Unless noted, calls come from the whole dose curve; as a rule, active = well fitted curve in the direction sought with a large enough effect in the repeat runs; inconclusive = weak or mixed curves; inactive = no such curve, though single readings can be large; an effect the other way counts as inactive or inconclusive.
% is set by controls: 0 for no effect and ±100 for the full control effect.

Androgen receptor (Homo sapiens), sequence (P10275 whole entry, looked up): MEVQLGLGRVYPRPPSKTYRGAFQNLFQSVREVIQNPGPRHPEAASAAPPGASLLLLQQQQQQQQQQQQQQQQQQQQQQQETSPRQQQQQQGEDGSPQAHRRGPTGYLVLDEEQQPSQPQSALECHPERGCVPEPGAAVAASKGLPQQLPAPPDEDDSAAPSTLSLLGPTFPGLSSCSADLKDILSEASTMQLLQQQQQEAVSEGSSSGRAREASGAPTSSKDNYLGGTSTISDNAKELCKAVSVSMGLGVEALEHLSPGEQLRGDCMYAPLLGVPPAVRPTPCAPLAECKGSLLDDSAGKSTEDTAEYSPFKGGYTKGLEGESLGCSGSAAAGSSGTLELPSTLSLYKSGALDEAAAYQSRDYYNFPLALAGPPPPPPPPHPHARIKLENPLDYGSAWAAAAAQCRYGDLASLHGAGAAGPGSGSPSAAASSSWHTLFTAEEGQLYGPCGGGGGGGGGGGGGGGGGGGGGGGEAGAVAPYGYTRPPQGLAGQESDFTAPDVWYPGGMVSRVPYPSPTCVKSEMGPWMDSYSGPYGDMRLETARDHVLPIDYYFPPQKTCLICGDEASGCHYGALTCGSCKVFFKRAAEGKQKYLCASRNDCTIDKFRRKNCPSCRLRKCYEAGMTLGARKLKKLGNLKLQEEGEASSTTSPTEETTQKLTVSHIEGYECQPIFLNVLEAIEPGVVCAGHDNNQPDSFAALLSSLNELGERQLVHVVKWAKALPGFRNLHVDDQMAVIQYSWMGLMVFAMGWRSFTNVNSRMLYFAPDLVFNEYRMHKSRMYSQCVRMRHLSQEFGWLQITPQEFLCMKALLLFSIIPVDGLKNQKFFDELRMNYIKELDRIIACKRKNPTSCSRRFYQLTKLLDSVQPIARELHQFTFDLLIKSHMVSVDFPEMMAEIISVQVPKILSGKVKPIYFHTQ

`Cc1ccc(S(=O)(=O)N[C@@H](CCCCN)C(=O)CCl)cc1`: the Potency result (in experiment [1]; in experiment [9]; with Aromatase (Homo sapiens)) was “inactive” in each case. Moreover, the Potency in experiment [2] was 5.96 µM (active); in [3], 10.6 µM (active); in [4], 21.3 µM (active); in experiment [5] it was 21.1 µM (active); in [6], 23.7 µM (active); in [7], 16.8 µM (active). The Potency in experiment [8] is 13.3 µM (active).
As for `Oc1ccc2c3c1O[C@H]1[C@@H](O)C=C[C@H]4[C@@H](C2)NCC[C@@]341`, the Potency entry in experiment [1], in experiment [2], in experiment [10], in experiment [11], in experiment [5] and in [7] was “inactive” in each case. In addition, the Potency entry (in [8]; in experiment [12]; in [9]; in the experiment with Aromatase (Homo sapiens); in experiment [13]) was “inactive” in each case.
With `CC(C)(O)C(Cl)(Cl)Cl`, the Potency result in [1], in experiment [2], in [3], in experiment [11], in experiment [5] and in experiment [14] was “inactive” each time. Also, the Potency result (in experiment [15]; in experiment [17]; in the experiment with Aromatase (Homo sapiens); in [13]) was “inactive” throughout. Also, the activation in experiment [16] (at 70.3 µM (top of the series)) was 7.26%.
Regarding `O=C(Cl)/C=C/C(=O)Cl`, the Potency result in experiment [1], in experiment [2], in experiment [10], in experiment [11], in [5] and in experiment [6] was “inactive” each time. Moreover, the Potency result in experiment [8], in experiment [12], in experiment [14], in [15], in experiment [17] and in experiment [19] was “inactive” in each case. For the same molecule, the Potency entry (in the experiment with Aromatase (Homo sapiens); in experiment [13]) was “inactive” in each case. The result in experiment [18] was inactive. Also, the activation in [16] (at 95 µM (top of the series)) is 5.56%.
Regarding `CCC(C)(C#N)N=NC(C)(C#N)CC` (configuration not stated), the Potency result in [1], in [2], in experiment [10], in [11], in [4] and in experiment [5] was “inactive” each time. Besides, the Potency entry in [6], in [7], in experiment [12], in experiment [14], in experiment [9] and in experiment [15] was “inactive” each time. Besides, the Potency entry (in experiment [17]; in experiment [19]; with Aromatase (Homo sapiens); in [13]) was “inactive” each time. For the same molecule, the call in experiment [18] was inactive. The activation in [16] (at 70.3 µM (top of the series)) is -7.9%.
Turning to `CCN(CCO)CCO`, the Potency result in experiment [1], in experiment [2], in experiment [10], in experiment [11], in experiment [5] and in [7] was “inactive” throughout. Besides, the Potency entry in experiment [8], in experiment [12], in experiment [14], in experiment [9], in [15] and in experiment [17] was “inactive” throughout. Further, the Potency entry (in experiment [19]; with Aromatase (Homo sapiens); in [13]) was “inactive” each time. For the same molecule, the activation in experiment [16] (at 70.3 µM (top of the series)) is -3.36%.
For `O=[N+]([O-])CCO`, the Potency entry in [1], in experiment [2], in experiment [10], in experiment [11], in experiment [5] and in experiment [8] was “inactive” each time. Further, the Potency result in experiment [12], in [14], in [9], in experiment [15], in experiment [17] and in experiment [19] was “inactive” in each case. In addition, the Potency entry with Aromatase (Homo sapiens) is “inactive”. The activation in experiment [16] (at 95 µM (top of the series)) was -2.33%.
On to `CC(C)(C)C(=O)Cl`, for which the Potency result in experiment [1], in experiment [2], in experiment [10], in experiment [11], in experiment [5] and in [7] was “inactive” throughout. Further, the Potency result in [8], in [12], in experiment [9], in experiment [15], in [17] and in [19] was “inactive” each time. Besides, the Potency result (in the experiment with Aromatase (Homo sapiens); in experiment [13]) was “inactive” in each case. Moreover, in [16] (at 95 µM (top of the series)), the activation is -4.71%.
`CCCOc1nn(C(=O)NS(=O)(=O)c2ccccc2C(=O)OC)c(=O)n1C`: the Potency entry in experiment [1], in [2], in experiment [10], in experiment [4], in experiment [5] and in [6] was “inactive” throughout. Further, the Potency result (in experiment [7]; in experiment [8]; in experiment [12]; in experiment [19]; with Aromatase (Homo sapiens); in [13]) was “inactive” in each case. Further, in [18], the molecule was called inactive.
Regarding `COc1cccc(C=O)c1`, the Potency entry in experiment [1], in experiment [2], in experiment [10], in experiment [11], in [5] and in experiment [7] was “inactive” each time. Besides, the Potency result (in [12]; in [9]; in experiment [15]; in experiment [17]; in [19]; in the experiment with Aromatase (Homo sapiens)) was “inactive” in each case. Further, the Potency entry in experiment [13] was “inactive”. For the same molecule, the activation in [16] (at 70.3 µM (top of the series)) was -1.53%.
Turning to `CC(C)[C@]12CC(=O)[C@H](C)[C@H]1C2`, the Potency result in experiment [1], in experiment [2], in experiment [10], in [11], in experiment [5] and in experiment [8] was “inactive” in each case. Further, the Potency entry (in experiment [12]; in experiment [9]; in experiment [19]; in the experiment with Aromatase (Homo sapiens); in experiment [13]) was “inactive” in each case.
Take `C=CCc1cc(OC)c2c(c1)OCO2`: the Potency entry in experiment [1], in [2], in experiment [10], in experiment [11], in experiment [5] and in experiment [7] was “inactive” throughout. The Potency entry (in experiment [8]; in experiment [12]; in experiment [19]; in the experiment with Aromatase (Homo sapiens); in experiment [13]) was “inactive” in each case.
As to `Clc1ccc(C(Cl)(Cl)Cl)cn1`, the Potency result in [1], in [2], in experiment [10], in [11], in experiment [4] and in experiment [5] was “inactive” throughout. For the same molecule, the Potency entry in experiment [6], in experiment [8], in experiment [12], in experiment [14], in experiment [9] and in experiment [15] was “inactive” each time. Moreover, the Potency entry (in [19]; with Aromatase (Homo sapiens); in experiment [13]) was “inactive” in each case. In addition, in [18], the outcome was inactive. The activation in experiment [16] (at 70.3 µM (top of the series)) was -9.37%.

(Values after PubChem BioAssay (Tox21).)
